# Out of some 320,000 compounds screened, about 2,100 (0.66%) were called active. Not shown: some 53% with an inconclusive outcome. Calls follow the shape of the dose curve; as a rule, active = well fitted inhibition curve with a large enough effect in the signal ratio, with a control signal flat (not every such curve was filed as active); inconclusive = small, poorly fitted or top-dose-only effect, or effect the other way, or a change in a side signal; inactive = flat fitted curve, though single readings scatter; the % refers to the signal ratio. Many of the other results were omitted from the sample, so actives are more common in it than they were.
# Assay: qHTS Assay for Lipid Storage Modulators in Drosophila S3 Cells;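 as to cell number change: cells counted by Cell Tracker Red CMTPX staining in the red channel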; as to lipid storage change, negative = inhibition: % is scaled to controls: 0 for no effect and ±100 for the full control effect
# Conditions: BODIPY lipid droplet fluorescence, 18-24 h, cells fed with added oleic acid; cell number change: measured here: cell count max response; series mostly up to 46.1 µM; lipid storage change, negative = inhibition: at the top concentration
# Outline: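 Laser-scanning cytometry quantifies lipid droplet accumulation (500–530 nm total intensity; droplet/cell object ratio) in oleic acid-fed (400 uM added) Drosophila S3 cells treated with a concentration series. 20 uM Triacsin C defined 100% inhibition.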
# Potency is read from the fitted curve at half-maximal effect.
Structure (SMILES),"lipid storage change, negative = inhibition",cell number change [%],Potency,outcome
CCOc1ccc2oc(C(=O)OCC(=O)NC(=O)NC)c(C)c2c1,,-6.07,,inactive
COc1cccc(CNC(=O)C(=O)NCCC2CCCCN2S(=O)(=O)c2ccccc2)c1 (centres undefined),23.2% (inactive),-8.33,,
COc1ccc(/C=C2/SC(=O)N(CCNC(=O)C3CCCN3C(=O)c3cccs3)C2=O)cc1 (centres undefined),,-3.84,20.6 µM (active),
CC(C(=O)Nc1cc(C(F)(F)F)ccc1N1CCOCC1)N1C(=O)C2CC=CCC2C1=O (centres undefined),,-1.98,1.46 µM (active),
CC(C)C(NC(=O)c1ccccc1)C(=O)OCn1nnc2ccccc2c1=O (centres undefined),,-15.7,16.4 µM (active),
COc1ccc(NC(=O)COC(=O)C2CC(=O)N(Cc3ccc(C)cc3)C2)cc1 (centres undefined),,-4.17,2.06 µM (active),
COc1ccc2oc(=N)c(C(=O)NCc3ccccc3)cc2c1,-29.1% (inactive),8.47,,
CN(C)c1ccc(NC(=O)CN2CCC(N3CCCCC3)CC2)cc1,,-25.9,23.1 µM (active),
CCN(CC)C(=O)CSc1nc(C)cc(-c2cccs2)c1C#N,-8.02% (inactive),-17.5,,
CC1(C)Cc2c(cnn2-c2cccc(F)c2)C(NC(=O)CN2CCCC2=O)C1 (centres undefined),,-1.15,,inactive
CC(C)=CCN1CCN(Cc2cnc(N3CCOCC3)s2)CC1CCO (centres undefined),,-26.5,13 µM (active),
Cc1cccc(NC(=O)NCC(c2ccc(F)cc2)N2CCN(C)CC2)c1 (centres undefined),,,,inactive
COc1cccc(CNCC(O)COc2ccc(C(=O)c3ccccc3)cc2)c1 (centres undefined),0.646% (inactive),-29.5,,
COc1nc(C#N)nc(N(C)C)n1,-8.69% (inactive),-4.25,,
Cc1ccc(S(=O)(=O)NNC(=O)C2CCN(S(=O)(=O)c3ccc(C)cc3)CC2)cc1,-9.5% (inactive),1.57,,
O=C(COC(=O)c1ccc(Br)o1)NCCc1ccccc1,,14.1,,inactive
COc1ccc(C=O)cc1Cn1ccnc1C,-6.92% (inactive),-21.5,,
COc1ccc(-c2nc(C(=O)NCC3CCCO3)cc3c2[nH]c2ccccc23)cc1 (centres undefined),-81.9% (inactive),-11.3,,
O=c1c2cnn(-c3ccccc3)c2ncn1Cc1ccco1,,1.65,32.6 µM (active),
CN(C)S(=O)(=O)c1ccc(C(=O)NCCOc2ccc(F)cc2)cc1,,5.77,18.4 µM (active),

Structure (SMILES),"lipid storage change, negative = inhibition",cell number change [%],Potency,outcome
O=C(O)c1ccc(COc2ccc(Cl)cc2)o1,,-10.6,25.9 µM (active),
Cc1cccc(C)c1NS(=O)(=O)c1ccc(-c2ccc(=O)[nH]n2)o1,,-21.6,16.4 µM (active),
S=c1[nH]nc(CNc2cccc(Cl)c2)o1,3.6% (inactive),5.85,,
CC(C)CCNC(=O)CN(CC1CCCO1)C(=O)CCC(=O)Nc1nccs1 (centres undefined),22.3% (inactive),9.95,,
O=C(C1CC(=O)N(c2ccc(Cl)cc2)C1)N1CCC(c2nc3ccccc3[nH]2)CC1 (centres undefined),,,,inactive
CNC(=O)C(=O)Nc1cc2c3c(c1)CCN3C(=O)CC2,,,,inactive
O=C(OCc1cc(Cl)ccc1OC(F)F)c1cncc(Br)c1,,,,inactive
COc1ccc(CC(=O)OCC(=O)N2CCCc3ccccc32)cc1,,-4.06,,inactive
CCOc1cc(/C=C2\SC(=N)N(c3nonc3N)C2=O)ccc1OCC(N)=O,-17.3% (inactive),1.49,,
O=C(CNC(=O)c1cccc(-n2cnnn2)c1)Nc1ccc(F)c(F)c1,4.76% (inactive),0.376,,
CN1CCN(c2ccc(CNS(=O)(=O)Cc3ccc(Cl)cc3)cc2)CC1,-7.74% (inactive),-12.5,,
COc1c(Br)cc(Br)cc1C(=O)O,,-14.5,20.6 µM (active),
COc1ccc(CN(CC(=O)NCc2ccc(F)cc2)C(=O)CCC(=O)Nc2cc(C)ccn2)cc1,,6.52,23.1 µM (active),
COc1ccc(OC)c(S(=O)(=O)N2CCCC(C(=O)N3CCC(C(N)=O)CC3)C2)c1 (centres undefined),29.6% (inactive),,,
CC(C)C[C@H](NC(=O)C1(c2ccccc2)CCN(C(=O)[C@H]2CSCN2C(=O)OC(C)(C)C)CC1)C(=O)O,-0.167% (inactive),,,
COc1cc(CNC2CCCCC2OC)cc(OC)c1OC (centres undefined),-4.46% (inactive),3.58,,
COc1ccc(N=C2S/C(=C\c3cc(C)n(C)c3C)C(=O)N2C)cc1,-14.9% (inactive),20.4,,
COc1cc(/C=C/C(=O)Nc2ccc3nc4n(c(=O)c3c2)CCCC4)cc(OC)c1OC,0.128% (inactive),-7.64,,
COc1cc(OC)c(C(=O)OCC(=O)NCCC2=CCCCC2)cc1OC,,-12.4,,inactive
COc1cc2c(cc1OC)CN(c1nc(-c3cccnc3)nc3ccccc13)CC2,13.7% (inactive),13.3,,

Structure (SMILES),"lipid storage change, negative = inhibition",cell number change [%],Potency,outcome
O=C(Nc1ccccc1N1CCN(C(=O)c2ccccc2)CC1)c1cccc(Cl)c1,,-6.81,,inactive
O=C1Nc2ccccc2C1(O)Cc1ccccn1 (centres undefined),-6.05% (inactive),-9.38,,
COc1ccc(C)cc1NC(=O)C1CCCN(S(=O)(=O)c2cccc3cccnc23)C1 (centres undefined),,19.9,,inactive
Cc1nnc(SCc2ccon2)n1-c1ccccc1,-0.985% (inactive),-2.33,,
COC(=O)CCN(C(=O)c1ccc(C)c([N+](=O)[O-])c1)c1ccccn1,18% (inactive),16.9,,
N/C(=N\OC(=O)C1CCCCC1)c1cccnc1,2.61% (inactive),-2.17,,
COc1ccc(CNC(=O)C(C)n2nc(C)c3c(C)n(-c4ccccc4)nc3c2=O)c(OC)c1 (centres undefined),,1.47,,inactive
COC(C(=O)Nc1ccnn1C1CCN(Cc2ccccn2)CC1)c1ccccc1 (centres undefined),-3.44% (inactive),-9.38,,
COc1ccc(CCNC(=O)c2ccco2)cc1OC,5.81% (inactive),10.7,,
O=C(Nc1ccc(N2CCOCC2)cc1)c1cccnc1,6.23% (inactive),3.28,,
O=C(NCCCn1ccnc1)c1cc2cc([N+](=O)[O-])ccc2oc1=O,19.8% (inactive),15.7,,
Cc1ccc(C(=O)OCC(=O)NCCNC(=O)COC(=O)c2ccc(C)o2)o1,,26.3,,inactive [at 0.0737 µM]
Cc1c(OC(C)C(=O)NCC(O)c2ccccc2)ccc2c3c(c(=O)oc12)CCCC3 (centres undefined),,9.43,29.1 µM (active),
c1ccc(CCCNCC2COc3ccccc3O2)cc1 (centres undefined),10.6% (inactive),19.8,,
CCn1c(=O)c(C(=O)NCc2ccccc2OC)c(O)c2ccccc21,,3.38,,inactive
O=C(O)c1c2c(nc3ccc(F)cc13)CCC2,-2.17% (inactive),-14.4,,
COc1ccc(C2=CC(=O)C[C@H](c3ccc(F)cc3)C2)cc1F,,,,inactive
CC1(C)CCC(C)(C)NC(=S)N1,-0.404% (inactive),-5.67,,

# — PubChem BioAssay AID2685 (National Center for Advancing Translational Sciences (NCATS), 2010)
